# Assay results from PubChem BioAssay.
# Inconclusive results are not listed. Active and inactive are the calls of the source. Unless noted, the rule behind the calls is not given here.
# Key:
# [1] = target: ATP-dependent translocase ABCB1 (Homo sapiens) (UniProt P08183); assay: MDR1 (ABCB1) efflux transporter inhibition, cell-based (AID 377; in the data active = fluorescence slope change above about 50%); conditions: MDR1-expressing cells, fluorescent substrate accumulation slope; stronger effect = higher value; concentration not given here
# [2] = tested on: Neuropilin-2 / VEGF-C interaction (human); assay: inhibitors of NRP2–VEGF-C binding, biochemical, microplate binding format, z-score (AID 743281); conditions: microplate NRP2/VEGF-C binding assay; stronger effect = lower value
# [3] = growth inhibition of DIPG glioma cells, dose response, cell-based, SU-DIPG-XVII, MIPE5.0, CellTiter-Glo, qHTS (AID 1347060; cut-off not given, nearly all actives have AC50 up to about 26 µM;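 for AC50: cells exposed to compound for 48 hours before viability readout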); conditions: SU-DIPG-XVII viability, CellTiter-Glo ATP luminescence
# [4] = growth inhibition of DIPG glioma cells, dose response, cell-based, SU-DIPG-XIII, MIPE4.0, CellTiter-Glo, qHTS (AID 1347061; cut-off not given, nearly all actives have AC50 up to about 37 µM;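 note: cells exposed to compound for 48 hours before readout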); conditions: SU-DIPG-XIII viability, CellTiter-Glo ATP luminescence
# [5] = growth inhibition of DIPG glioma cells, dose response, cell-based, JHH-DIPG-1, MIPE4.0, CellTiter-Glo, qHTS (AID 1347062; cut-off not given, nearly all actives have AC50 up to about 27 µM;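 for AC50: cells exposed to compound for two days before readout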); conditions: JHH-DIPG-1 viability, CellTiter-Glo ATP luminescence
# [6] = growth inhibition of DIPG glioma cells, dose response, cell-based, SU-DIPG-IV, MIPE4.0, CellTiter-Glo, qHTS (AID 1347063; cut-off not given, nearly all actives have AC50 up to about 30 µM;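 note: compound exposure lasted 48 hours before the viability readout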); conditions: SU-DIPG-IV viability, CellTiter-Glo ATP luminescence
# [7] = growth inhibition of DIPG glioma cells, dose response, cell-based, SU-DIPG-XIII, MIPE5.0, CellTiter-Glo, qHTS (AID 1347064; cut-off not given, nearly all actives have AC50 up to about 23 µM;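 for AC50: cells exposed to compound for 48 hours before the viability read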); conditions: SU-DIPG-XIII viability, CellTiter-Glo ATP luminescence
# [8] = viability loss in pontine glioma line – cell-based, SU-DIPG-XXV, MIPE5.0, CellTiter-Glo, qHTS, dose response (AID 1347065; cut-off not given, nearly all actives have AC50 up to about 26 µM;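 note: cells exposed to compound for 48 hours before ATP readout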); conditions: CellTiter-Glo ATP luminescence
# [9] = SU-DIPG-VI glioma cell viability, MIPE4.0 library, CellTiter-Glo luminescence, qHTS (AID 1347066; cut-off not given, nearly all actives have AC50 up to about 30 µM;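 note: cells exposed to compound for 48 hours before readout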); conditions: CellTiter-Glo ATP luminescence
# [10] = JHH-DIPG-1 glioma cell viability, MIPE5.0 library, CellTiter-Glo luminescence, qHTS (AID 1347067; cut-off not given, nearly all actives have AC50 up to about 26 µM;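 note: cells exposed to compound for 48 hours before readout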); conditions: JHH-DIPG-1 glioma viability, CellTiter-Glo ATP luminescence
# [11] = SU-DIPG-XXV glioma cell viability, MIPE5.0 library, qHTS (AID 1347068; cut-off not given, nearly all actives have IC50 up to about 30 µM;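 for IC50: cells exposed to compound for 48 hours before viability readout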)
# [12] = reducers of polyQ inclusions in PC12 cells, cell-based, NGF-treated PC12, GFPQ80 (AID 1614); conditions: PC12 NGF-treated GFP-polyQ80 inclusion reduction;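 note: lower means fewer inclusions and 0 means no inclusions at all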
# [13] = modifiers of HSF1 nuclear foci, imaging, Selleck Cancer Library (AID 1347162; in the data active = plate-normalised HSF1 focus index below about 0.46); conditions: human cells, at 10 µM; SSMD: measured here: HSF1 foci SSMD mean; cell count: measured here: cell number; plate-normalised HSF1 focus index: stronger effect = lower value
# [14] = tested on: Aerobactin synthetase IucA (Klebsiella pneumoniae); assay: IucA aerobactin synthetase inhibitors, biochemical, Tocris library, absorbance (AID 1345561); conditions: purified IucA enzyme assay, absorbance (OD) read-out; stronger effect = lower value;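 tested at 8 µM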;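 note: 100% = enzyme without compound and 0% = no enzyme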
# [15] = Cy5 fluorescence quenching or enhancement artefacts, artefact control for HCV NS3 helicase inhibitor project, biochemical, LOPAC1280 (AID 687037); conditions: Cy5-DNA-NS3h complex fluorescence interference counterscreen
# [16] = phospholipid biosynthesis inhibitors in animal cells, primary screen, cell-based, LOPAC library, screen 4 (AID 1347384); conditions: phospholipid biosynthesis inhibition screen, at 10 µM
# [17] = circadian clock period modulators, cell-based, LOPAC library, luminescence reporter (AID 2774); conditions: circadian reporter cells, at 7 µM, actives lie on both sides;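 note: values are relative to mean of DMSO wells on each plate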
# Sequence of ATP-dependent translocase ABCB1 (Homo sapiens) (P08183 whole entry, looked up): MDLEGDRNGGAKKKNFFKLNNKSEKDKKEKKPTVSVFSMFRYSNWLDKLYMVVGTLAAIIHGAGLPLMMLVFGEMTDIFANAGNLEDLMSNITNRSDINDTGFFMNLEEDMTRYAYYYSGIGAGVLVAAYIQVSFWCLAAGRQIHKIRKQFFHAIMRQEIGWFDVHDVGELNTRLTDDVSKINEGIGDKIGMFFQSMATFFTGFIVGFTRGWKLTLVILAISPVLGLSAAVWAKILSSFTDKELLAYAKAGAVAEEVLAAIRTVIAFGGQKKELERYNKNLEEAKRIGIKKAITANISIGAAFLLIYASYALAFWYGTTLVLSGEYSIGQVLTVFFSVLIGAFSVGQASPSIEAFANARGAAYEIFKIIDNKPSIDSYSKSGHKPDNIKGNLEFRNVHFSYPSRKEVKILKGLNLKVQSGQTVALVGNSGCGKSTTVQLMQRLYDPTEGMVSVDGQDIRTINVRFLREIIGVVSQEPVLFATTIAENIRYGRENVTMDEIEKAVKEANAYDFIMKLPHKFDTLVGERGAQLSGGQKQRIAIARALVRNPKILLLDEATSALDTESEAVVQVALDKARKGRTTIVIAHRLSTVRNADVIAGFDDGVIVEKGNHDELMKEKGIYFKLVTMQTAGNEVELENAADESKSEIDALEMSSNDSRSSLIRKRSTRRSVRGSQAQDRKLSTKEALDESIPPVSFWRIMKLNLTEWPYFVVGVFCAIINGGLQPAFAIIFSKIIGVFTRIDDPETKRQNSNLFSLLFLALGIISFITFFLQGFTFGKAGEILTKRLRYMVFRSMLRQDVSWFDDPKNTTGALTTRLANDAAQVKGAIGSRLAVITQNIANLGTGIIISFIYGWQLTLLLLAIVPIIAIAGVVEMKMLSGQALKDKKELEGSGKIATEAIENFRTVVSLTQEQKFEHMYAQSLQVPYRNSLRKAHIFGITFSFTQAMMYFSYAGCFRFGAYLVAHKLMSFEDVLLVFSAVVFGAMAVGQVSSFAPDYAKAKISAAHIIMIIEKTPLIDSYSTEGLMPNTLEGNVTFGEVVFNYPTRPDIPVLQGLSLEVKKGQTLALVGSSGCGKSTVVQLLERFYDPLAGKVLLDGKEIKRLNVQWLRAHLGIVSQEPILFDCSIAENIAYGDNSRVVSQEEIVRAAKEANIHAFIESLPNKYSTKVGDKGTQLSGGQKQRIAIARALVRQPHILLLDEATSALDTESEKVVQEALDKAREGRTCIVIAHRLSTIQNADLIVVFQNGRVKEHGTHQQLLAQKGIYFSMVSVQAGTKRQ
structure (smiles),measurement,setting,value
CC1=C(C(=O)O)N2C(=O)[C@@H](NC(=O)[C@H](N)c3ccccc3)[C@H]2SC1,fluorescence slope change,[1],94.6% (active)
same,outcome,[2],inactive
C[C@]12C=CC(=O)C=C1CC[C@@H]1[C@@H]2C(=O)C[C@@]2(C)[C@H]1CC[C@]2(O)C(=O)CO,outcome,[3],inactive
same,outcome,[4],inactive
same,outcome,[5],inactive
same,outcome,[6],inactive
same,outcome,[7],inactive
same,outcome,[8],inactive
same,outcome,[9],inactive
same,outcome,[10],inactive
same,outcome,[11],inactive
CCCSc1ccc2nc(NC(=O)OC)[nH]c2c1,fluorescence slope change,[1],97.2% (active)
Cc1cccc(Nc2ccccc2C(=O)O)c1C,inclusion score,[12],1.5
CCCN(CCC)S(=O)(=O)c1ccc(C(=O)O)cc1,inclusion score,[12],2
O=C1[C@H](CC[C@H](O)c2ccc(F)cc2)[C@@H](c2ccc(O)cc2)N1c1ccc(F)cc1,z-score,[2],-0.399 (inactive)
same,outcome,[3],inactive
same,AC50,[8],20900 nM (active)
same,outcome,[11],inactive
same,SSMD,[13],0.185
same,cell count,[13],6580
same,plate-normalised HSF1 focus index,[13],1.01 (inactive)
CC(C)C1CCC(C(=O)N[C@H](Cc2ccccc2)C(=O)O)CC1 (some centres not stated),z-score,[2],-0.458 (inactive)
same,outcome,[3],inactive
same,outcome,[4],inactive
same,outcome,[5],inactive
same,outcome,[6],inactive
same,outcome,[7],inactive
same,outcome,[8],inactive
same,outcome,[9],inactive
same,outcome,[10],inactive
same,outcome,[11],inactive
CCCCCCCCCCC[C@@H](C[C@@H]1OC(=O)[C@H]1CCCCCC)OC(=O)[C@H](CC(C)C)NC=O,z-score,[2],-1.43 (inactive)
same,remaining activity,[14],84.7% (inactive)
c1ccc2c(CC3=NCCN3)cccc2c1,inclusion score,[12],1.5
CCS(=O)(=O)CCn1c([N+](=O)[O-])cnc1C,fluorescence slope change,[1],11.6% (inactive)
same,z-score,[2],-0.45 (inactive)
CN[C@@H]1[C@H](O)[C@H](NC)[C@H]2O[C@@]3(O)C(=O)C[C@@H](C)O[C@H]3O[C@@H]2[C@H]1O,fluorescence slope change,[1],67% (active)
same,inclusion score,[12],1.5
same,AC50,[4],4690 nM (active)
same,AC50,[5],1050 nM (active)
same,AC50,[6],332 nM (active)
same,AC50,[9],1480 nM (active)
Nc1nc2ncc(CNc3ccc(C(=O)N[C@@H](CCC(=O)O)C(=O)O)cc3)nc2c(=O)[nH]1,fluorescence slope change,[1],5.4% (inactive)
same,inclusion score,[12],1.5
C[C@H]1C[C@@H]2[C@H]([C@@H](O)C[C@@]3(C)[C@H]2CC[C@]3(O)C(=O)CO)[C@@]2(C)C=CC(=O)C=C12,fluorescence slope change,[1],127% (active)
same,outcome,[3],inactive
same,outcome,[5],inactive
same,outcome,[7],inactive
same,outcome,[8],inactive
same,outcome,[10],inactive
same,outcome,[11],inactive
CN(C)c1ccc(O)c2c1C[C@H]1C[C@H]3[C@H](N(C)C)C(=O)C(C(N)=O)=C(O)[C@@]3(O)C(=O)C1=C2O,fluorescence slope change,[1],103% (active)
same,inclusion score,[12],0
same,outcome,[5],inactive
same,outcome,[9],inactive
same,outcome,[10],inactive
same,outcome,[11],inactive
COc1cc([C@@H]2c3cc4c(cc3[C@H](O)[C@H]3COC(=O)[C@H]23)OCO4)cc(OC)c1OC,AC50,[3],41.7 nM (active)
same,AC50,[5],74.3 nM (active)
same,outcome,[6],inactive
same,AC50,[7],29.5 nM (active)
same,AC50,[8],46.8 nM (active)
same,AC50,[10],29.5 nM (active)
same,IC50,[11],52.5 nM (active)
Fc1ccc([C@@H]2CCNC[C@H]2COc2ccc3c(c2)OCO3)cc1,fluorescence ratio (interference),[15],0.9 (inactive)
same,z-score,[2],0.222 (inactive)
same,remaining activity,[14],109% (inactive)
same,outcome,[9],inactive
same,outcome,[16],inactive
CN(C)CCOC(c1ccccc1)c1ccccc1,inclusion score,[12],2
same,period change,[17],-0.01 h (inactive)
same,fluorescence ratio (interference),[15],1 (inactive)
same,z-score,[2],-0.533 (inactive)
same,outcome,[5],inactive
same,outcome,[7],inactive
same,outcome,[8],inactive
same,outcome,[9],inactive
same,outcome,[10],inactive
same,outcome,[11],inactive
same,outcome,[16],inactive
O=c1n(CCCN2CCN(c3cccc(Cl)c3)CC2)nc2ccccn12,fluorescence slope change,[1],85.5% (active)
same,inclusion score,[12],2
same,period change,[17],-0.06 h (inactive)
same,fluorescence ratio (interference),[15],1 (inactive)
same,z-score,[2],0.0689 (inactive)
same,outcome,[4],inactive
same,outcome,[5],inactive
same,outcome,[6],inactive
same,outcome,[9],inactive
same,outcome,[16],inactive
CNCCCC12CCC(c3ccccc31)c1ccccc12,fluorescence slope change,[1],137% (active)
same,period change,[17],2.03 h (inactive)
same,fluorescence ratio (interference),[15],0.9 (inactive)
same,z-score,[2],-0.344 (inactive)
same,remaining activity,[14],112% (inactive)
same,AC50,[5],20900 nM (active)
same,AC50,[8],23500 nM (active)
same,outcome,[9],inactive
same,outcome,[11],inactive
same,outcome,[16],inactive
CC1(C)O[C@@H]2C[C@H]3[C@@H]4C[C@H](F)C5=CC(=O)C=C[C@]5(C)[C@H]4[C@@H](O)C[C@]3(C)[C@]2(C(=O)CO)O1,fluorescence slope change,[1],24.8% (inactive)
same,outcome,[3],inactive
same,outcome,[7],inactive
same,outcome,[8],inactive
same,outcome,[10],inactive
same,outcome,[11],inactive
O=C1N=C(O)CN1/N=C/c1ccc(-c2ccc([N+](=O)[O-])cc2)o1,fluorescence slope change,[1],54.9% (active)
same,inclusion score,[12],1.5
same,remaining activity,[14],110% (inactive)
CC1(C)O[C@@H]2C[C@H]3[C@@H]4CCC5=CC(=O)C=C[C@]5(C)[C@@]4(F)[C@@H](O)C[C@]3(C)[C@]2(C(=O)CO)O1,outcome,[3],inactive
same,outcome,[4],inactive
same,outcome,[6],inactive
same,outcome,[7],inactive
same,outcome,[8],inactive
same,outcome,[9],inactive
same,outcome,[10],inactive
same,outcome,[11],inactive
